Bioassay records: PubChem, National Center for Advancing Translational Sciences (NCATS)
Hits are enriched below; roughly 2.8% of the tested compounds scored in any of these assays.
Pol kappa inh-1: inhibitors of human DNA polymerase kappa. Potency, µM (doses to about 107 µM), without a hit: at the highest dose activity, negative = inhibition, actives largely listed as inhibitors. hit rate 0.53% among 400,000. AID 588579. Q9UBT6. purified Pol kappa, fluorescent DNA synthesis assay, 10 min; further: potency means the concentration at half of the fitted maximal effect; on the % scale 0 is the no-effect control and ±100 the full control effect
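Enzyme at 10 nM met test compounds for 15 min at room temperature. Substrate addition (50 nM final) began the reaction, which was monitored by fluorescence at 0 and 10 min.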
WRN helicase inh-1: WRN helicase (human) inhibition | Q14191 | WRN helicase unwinding, fluorescent forked duplex, kinetic | Potency, µM (highest dose often 114 µM), without a hit: top-dose activity change, negative = inhibition, most hits filed as inhibitors | hit rate 0.46% among 360,000; further: potency means the concentration at half of the fitted maximal effect; on the % scale 0 is the no-effect control and ±100 the full control effect; nearly all actives have a fitted effect of over 55% in size
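WRN at 20 nM final was preincubated with compound for 15 min at room temperature; reaction started with 100 nM forked duplex oligonucleotide carrying fluorophore and quencher plus 2 mM ATP (final). Unwinding followed kinetically by red fluorescence (ex 525/em 598 nm).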
PI5P4Ka inh: blocks human PI5P4K alpha kinase activity; PI5P4Kalpha enzyme, ADP-Glo luminescence, 60 min; stronger effect = lower value; P48426; hit rate 1.2% among 330,000; max response, %; active means max response of -50% or lower; inconclusive means between -30% and -50%; inactive means -30% or higher; further: value at the top dose of about 77 µM; on the % scale 0 is the no-effect control and ±100 the full control effect
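ADP-Glo luminescence end-point read after a 60 min room-temperature kinase reaction of PI5P4Kalpha plus substrate, initiated with ATP at 5 microM final. Buffer: 0.038 M HEPES pH 7.4, EGTA, 0.1% CHAPS, 5% DMSO.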
POLI inh: blocks human DNA polymerase iota activity; Pol iota fluorescent replication assay, 10 min; hit rate 1% among 390,000; Potency, µM (titrated, usually from 115 µM), without a hit: top-dose activity, negative = inhibition, actives largely listed as inhibitors; Q9UNA4; AID 588590; further: potency means the concentration at half of the fitted maximal effect
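Fluorescent replication assay read twice, at 0 min and 10 min after adding 50 nM (final) substrate. Enzyme (10 nM) and compounds were first incubated 15 min at room temperature; enzyme-free buffer wells were negative controls.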
Pol eta inh-1: inhibitors of human DNA polymerase eta; Q9Y253; recombinant Pol eta, fluorescent DNA replication assay; Potency, µM (titrated, usually from 114 µM), for inactives: top-dose activity change, negative = inhibition, usual class: inhibitors; hit rate 1.2% among 390,000; further: potency means the concentration at half of the fitted maximal effect; on the % scale 0 is the no-effect control and ±100 the full control effect
Target sequence (Q9Y253 whole entry, looked up): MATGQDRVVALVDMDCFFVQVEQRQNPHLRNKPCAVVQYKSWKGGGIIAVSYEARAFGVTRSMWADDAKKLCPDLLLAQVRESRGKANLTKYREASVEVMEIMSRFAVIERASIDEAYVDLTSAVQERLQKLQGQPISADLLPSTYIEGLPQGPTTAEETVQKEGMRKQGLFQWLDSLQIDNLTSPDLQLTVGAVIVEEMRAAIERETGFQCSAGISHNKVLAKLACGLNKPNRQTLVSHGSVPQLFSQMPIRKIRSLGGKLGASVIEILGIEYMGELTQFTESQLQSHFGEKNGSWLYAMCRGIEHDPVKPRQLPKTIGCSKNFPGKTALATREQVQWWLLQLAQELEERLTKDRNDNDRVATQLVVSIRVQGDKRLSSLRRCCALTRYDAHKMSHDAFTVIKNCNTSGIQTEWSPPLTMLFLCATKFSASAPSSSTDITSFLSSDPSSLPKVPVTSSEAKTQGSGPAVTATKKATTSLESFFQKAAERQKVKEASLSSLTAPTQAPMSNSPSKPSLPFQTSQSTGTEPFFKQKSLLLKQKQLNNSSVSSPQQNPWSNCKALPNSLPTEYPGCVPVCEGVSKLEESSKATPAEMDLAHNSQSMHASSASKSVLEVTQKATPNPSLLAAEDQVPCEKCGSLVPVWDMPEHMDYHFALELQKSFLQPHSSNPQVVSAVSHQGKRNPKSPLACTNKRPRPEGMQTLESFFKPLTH
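Pol eta at 10 nM preincubated with compounds 15 min at room temperature; reaction started with fluorescent substrate (50 nM final) and read kinetically at 0 and 10 min.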
Pol beta inh: blocks human DNA polymerase beta activity; P06746; Pol beta primer extension/strand displacement, fluorescence kinetic; Potency, µM (top dose mostly 114 µM), for the others: at the highest dose activity change, negative = inhibition, hits mostly inhibitors; hit rate 1.3% among 340,000; AID 485314; further: potency means the concentration at half of the fitted maximal effect; on the % scale 0 is the no-effect control and ±100 the full control effect
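10 nM enzyme + cpd, 15 min RT; start with substrate 50 nM final; read 0 min and after 10 min RT. Corrected, normalized data; 4-parameter Hill curve fit.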
Pol iota confirm: Human Pol iota inhibitor confirmatory assay | shares compounds with Pol kappa inh-1 | Potency, µM, usual class: inhibitors | Pol iota primer extension, TAMRA/BHQ fluorescence | hit rate 77% among 1,500; further: potency means the concentration at half of the fitted maximal effect
Pol kappa inh-2: confirmation of human DNA polymerase kappa inhibitors; shares compounds with Pol eta inh-1; purified Pol-kappa, fluorescent strand-displacement substrate; Potency, µM, most hits filed as inhibitors; hit rate 76% among 920; further: potency means the concentration at half of the fitted maximal effect
Pol eta inh-2: Pol eta (human) inhibition, cherry-pick confirmation | Potency, µM, hits mostly inhibitors | Pol eta primer extension, TAMRA/BHQ fluorescence, 10 min | shares compounds with Pol eta inh-1 | hit rate 64% among 2,600; further: potency means the concentration at half of the fitted maximal effect
WRN helicase inh-2: WRN helicase inhibition, cherry-pick retest | Potency, µM (titrated, usually from 57.1 µM), for inactives: top-dose activity, negative = inhibition, most hits filed as inhibitors | hit rate 63% among 610 | WRN helicase DNA unwinding, fluorescence kinetic | shares compounds with WRN helicase inh-1; further: potency means the concentration at half of the fitted maximal effect; nearly all actives have a fitted effect of over 65% in size
TO displacement: counter-screen for WRN helicase inhibitors: DNA binding; Potency, µM (titrated, usually from 57.1 µM), for inactives: at the highest dose activity change, negative = inhibition, actives largely listed as inhibitors; hit rate 10% among 610; thiazole orange DNA binding displacement, fluorescence; shares compounds with WRN helicase inh-1;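 further: drop in dye fluorescence marks compound binding to DNA; potency means the concentration at half of the fitted maximal effect; on the % scale 0 is the no-effect control and ±100 the full control effect; nearly all actives have a fitted effect of over 60% in size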
BLM helicase inh: BLM helicase inhibition, WRN selectivity check | shares compounds with WRN helicase inh-1 | Recombinant BLM helicase DNA unwinding, red fluorescence | Potency, µM (titrated, usually from 57.1 µM), for inactives: top-dose activity change, negative = inhibition, hits mostly inhibitors | hit rate 60% among 610; further: potency means the concentration at half of the fitted maximal effect; nearly all actives have a fitted effect of over 60% in size
Starred values were filed as active, the others as inactive; [ ] = remark or other dose. Unless noted, the call rests on the fitted dose curve; in most records, active means well fitted curve in the direction sought with a large enough effect; inconclusive means small, poorly fitted or top-dose-only effect, or another doubt; inactive means no such curve, though single readings can be large; an effect the other way counts as inactive or inconclusive.

Results for CSCCOC(=O)COc1ccc(/C=N/NC(=O)c2c(Cl)cnn2C)cc1 ?
Pol kappa inh-1: -9%; WRN helicase inh-1: -19%; PI5P4Ka inh: -6; POLI inh: 164%; Pol eta inh-1: -3%; Pol beta inh: -1%

How did CCn1c(C)cc(/C=C2\C(=O)NC(=O)N(c3ccccc3C)C2=O)c1C do in these assays?
Pol kappa inh-1: -6%[60.1 µM]; WRN helicase inh-1: -5%; PI5P4Ka inh: -1; POLI inh: 0%; Pol eta inh-1: 5%; Pol beta inh: 2%

How did CCN(CCCl)c1cc(CN(C)C)cc(NC(=O)c2ccc(C(=O)Nc3cc(CN(C)C)cc(N(CC)CCCl)c3)cc2)c1 do in these assays?
Pol kappa inh-1: inconclusive; WRN helicase inh-1: inconclusive; PI5P4Ka inh: inconclusive; POLI inh: 28µM*; Pol eta inh-1: 11µM*; Pol iota confirm: 24*; Pol kappa inh-2: 0.53*; WRN helicase inh-2: 22µM*; TO displacement: -18%; BLM helicase inh: inconclusive

How did Cc1cc(/C=C2\C(=O)NC(=O)N(Cc3ccco3)C2=O)c(C)n1-c1ccc(C(=O)O)cc1 do in these assays?
Pol kappa inh-1: inconclusive; WRN helicase inh-1: inconclusive; PI5P4Ka inh: inconclusive; POLI inh: 18µM*; Pol eta inh-1: 18µM*; Pol beta inh: inconclusive; Pol iota confirm: 19*; Pol eta inh-2: 27*

How did Cc1cc(/C=C2\C(=O)NC(=O)N(c3ccc(Cl)cc3)C2=O)c(C)n1-c1sc2c(c1C#N)CCCC2 do in these assays?
Pol kappa inh-1: 79µM*; WRN helicase inh-1: inconclusive; PI5P4Ka inh: -57*; POLI inh: 10µM*; Pol eta inh-1: 20µM*; Pol beta inh: inconclusive; Pol iota confirm: 75*; Pol kappa inh-2: 75*; Pol eta inh-2: 30*

What do the screens show for `CCOc1ccc2cc(C#N)c(=O)oc2c1`?
Pol kappa inh-1: 13%[60.1 µM]

Results for CCN(CC)C(=O)c1ccc(NC(=O)c2cccc(C(F)(F)F)c2)cc1 ?
Pol kappa inh-1: -11%; WRN helicase inh-1: 0%; PI5P4Ka inh: -2; POLI inh: 28%; Pol eta inh-1: 2%; Pol beta inh: 15%

Results for O=C1NC(=S)N(C2CC2)C(=O)/C1=C/c1ccc2c(c1)CCN2CCCCl ?
Pol kappa inh-1: 40µM*; WRN helicase inh-1: 3µM*; PI5P4Ka inh: -74*; POLI inh: 22µM*; Pol eta inh-1: 7.9µM*; Pol beta inh: 20µM*; Pol iota confirm: 15*; Pol eta inh-2: 19*; WRN helicase inh-2: 12µM*; TO displacement: inconclusive; BLM helicase inh: 7.6µM*

What do the screens show for `O=C1NC(=O)N(Cc2ccc(F)cc2)C(=O)/C1=C\c1ccoc1`?
Pol kappa inh-1: 25µM*; WRN helicase inh-1: 32µM*; PI5P4Ka inh: -93*; POLI inh: 14µM*; Pol eta inh-1: 22µM*; Pol beta inh: inconclusive; Pol iota confirm: 19*; Pol kappa inh-2: 17*; Pol eta inh-2: 30*; WRN helicase inh-2: 5.4µM*; TO displacement: 22%; BLM helicase inh: 3µM*
